The text below walks through data of ChEMBL document CHEMBL3988442, “University of Dundee, Small-Polar-MMV Screening Library” (2021).

Chromo domain-containing protein 1 (Saccharomyces cerevisiae (strain ATCC 204508 / S288c) (Baker's yeast)), sequence (P32657 whole entry, the tested form may be a part): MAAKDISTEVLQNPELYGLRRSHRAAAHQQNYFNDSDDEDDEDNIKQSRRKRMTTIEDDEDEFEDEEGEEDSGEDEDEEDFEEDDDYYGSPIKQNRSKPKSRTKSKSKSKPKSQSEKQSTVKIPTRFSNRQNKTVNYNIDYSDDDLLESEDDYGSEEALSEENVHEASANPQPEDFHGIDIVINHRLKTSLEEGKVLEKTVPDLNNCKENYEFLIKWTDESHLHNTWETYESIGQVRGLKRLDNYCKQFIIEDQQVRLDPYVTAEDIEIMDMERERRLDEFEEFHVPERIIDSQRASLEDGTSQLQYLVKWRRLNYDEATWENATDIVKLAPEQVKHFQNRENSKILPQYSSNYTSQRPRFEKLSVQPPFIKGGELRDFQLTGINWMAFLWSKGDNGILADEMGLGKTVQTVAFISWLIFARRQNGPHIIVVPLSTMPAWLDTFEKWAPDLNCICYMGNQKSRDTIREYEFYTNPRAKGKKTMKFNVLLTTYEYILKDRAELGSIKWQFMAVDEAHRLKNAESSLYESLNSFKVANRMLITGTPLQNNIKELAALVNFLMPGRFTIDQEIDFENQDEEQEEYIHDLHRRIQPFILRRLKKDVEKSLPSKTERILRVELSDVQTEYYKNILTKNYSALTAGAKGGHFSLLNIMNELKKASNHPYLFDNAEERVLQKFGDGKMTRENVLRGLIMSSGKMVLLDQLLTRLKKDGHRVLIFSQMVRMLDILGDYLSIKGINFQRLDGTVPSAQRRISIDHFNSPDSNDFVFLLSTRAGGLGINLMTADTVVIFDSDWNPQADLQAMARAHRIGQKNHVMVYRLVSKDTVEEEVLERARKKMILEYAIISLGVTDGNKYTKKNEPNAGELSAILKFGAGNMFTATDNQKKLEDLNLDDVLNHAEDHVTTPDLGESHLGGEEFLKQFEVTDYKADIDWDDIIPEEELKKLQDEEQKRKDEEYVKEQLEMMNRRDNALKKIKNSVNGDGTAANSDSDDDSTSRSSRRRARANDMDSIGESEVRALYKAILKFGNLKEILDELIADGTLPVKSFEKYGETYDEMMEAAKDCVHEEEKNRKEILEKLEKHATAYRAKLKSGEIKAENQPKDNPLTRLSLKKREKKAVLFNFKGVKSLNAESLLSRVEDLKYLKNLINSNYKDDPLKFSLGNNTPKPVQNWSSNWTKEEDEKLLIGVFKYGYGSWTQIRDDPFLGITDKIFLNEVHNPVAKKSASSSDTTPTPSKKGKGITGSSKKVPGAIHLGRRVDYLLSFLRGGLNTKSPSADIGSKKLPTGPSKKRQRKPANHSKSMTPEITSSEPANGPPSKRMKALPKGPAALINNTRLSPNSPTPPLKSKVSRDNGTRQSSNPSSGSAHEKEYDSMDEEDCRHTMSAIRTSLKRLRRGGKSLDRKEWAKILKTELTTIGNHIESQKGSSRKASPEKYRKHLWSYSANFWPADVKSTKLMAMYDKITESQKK

This test addresses Chromo domain-containing protein 1 (Saccharomyces cerevisiae (strain ATCC 204508 / S288c) (Baker's yeast)) (UniProt P32657). The test is described as follows: ScCHD-1 Enzyme Inhibition Assay. Type of test: functional. Details: scale not given: in the data most compounds retested in dose-response had high values. The conditions noted are these: 30 µM.
As for `CCc1cnc(CN(C(C)=O)C2CCN(CCc3cnn(C)c3)C2)o1` (centres undefined), the Percent Effect was -6.82%.
For the compound `CC(C)c1nnc2n1CC(CNCc1ccncc1)CC2` (centres undefined), the Percent Effect is -2.53%.
The result for `O=S(=O)(Cc1ccccc1F)NCCN1CCOCC1` reads -1.76%.
As for `COc1cc(C(=O)N2CCC(c3n[nH]c(C4CC4)n3)CC2)ccc1C`, the Percent Effect was -30.5%.
The result for `CC(C)(C)C(=O)NS(=O)(=O)c1ccc(C#N)cc1C(F)(F)F` reads -3.67%; that for `O=C(N1CCCO1)[C@@]12CCO[C@@H]1CCN(C1CCCCC1)C2`, -10.2%; that for `O=C(c1ccccc1-n1cccn1)N1CCCN(c2cccnn2)CC1`, -13.5%.
On to `Cc1cc(C)n(CC2CCCN2C(=O)c2cnn(C)c2C2CC2)n1` (centres undefined), for which the Percent Effect was 10.5%.
As to `CCC(C)(NCC(=O)Nc1nc(C)cs1)c1nc(C)cs1` (centres undefined), the Percent Effect was -3.58%.
The result for `CCOc1nnc(CN2CCC(N(C)Cc3noc(C)n3)C2)s1` (centres undefined) reads -8.06%; that for `Cc1ccc(=O)n(CC2(O)CCN(Cc3cnc(C)nc3)CC2)n1`, 5.12%; that for `O=C(Cn1c(=O)n(Cc2ccco2)c2ncccc21)Nc1ccccn1`, -0.416%.
The result for `COc1cccc(N2CCN(CC(O)c3cc(C)sc3C)CC2)c1` (centres undefined) reads -16.3%; that for `CCOCC(=O)NC1(c2cccc(Br)c2)CC1`, -3.38%; that for `CCc1noc(C(C)N(C)CC(=O)Nc2ccc(C)cc2)n1` (centres undefined), 2.11%.
As for `CCn1cnnc1CNC(=O)c1cc(Cl)ccc1OC`, the Percent Effect is -11.8%.
The result for `CCc1nc(CNC(=O)Nc2ccc(C(=O)NC)cc2C)cs1` reads -7.82%.
`O=C(CCc1cccs1)N1CCC(Nc2cccnn2)CC1`: the Percent Effect is -11.1%.
In the case of `COCC(=O)N1CCCC1c1cc(Nc2nnc(C)s2)nc(C)n1` (centres undefined), the Percent Effect was -5.17%.
With `CCn1ccnc1CN1C[C@@H](CN2CCCC2)[C@@H](CO)C1` the figure was -1.85%.
On to `COc1ccccc1CC(=O)NCc1c(C)nc2cc(=O)[nH]n2c1C`, for which the Percent Effect was -7.8%.
The result for `Cc1cc(-c2nnc(SCC(=O)O)n2C(C)c2ccccc2)nn1C` (centres undefined) reads -1.69%.
`CCOCCOC(C)C(=O)NCc1cn2cc(Br)ccc2n1` (centres undefined): the Percent Effect was -1.5%.
Take `CCc1nc2n(n1)CC(NCc1nc(C)ccc1O)CC2` (centres undefined): the Percent Effect is -1.98%.
On to `COc1ccccc1CC(=O)NS(C)(=O)=O`, for which the Percent Effect was -6.74%.
The result for `Cn1ccc(C(=O)NC2CCC23CCN(C(=O)c2ccncc2)CC3)c1` (centres undefined) reads 0.95%; that for `O=C1N(c2ccc(F)cc2)Cc2nc(=O)n(Cc3cccc(Cl)c3)n21`, -4.31%; that for `CNc1oc(-c2cc(S(=O)(=O)N3CCCCCC3)c(C)o2)nc1C#N`, -7.07%.
As to `COc1ccc(CN2CCCC3(CCN(c4ccsc4)C3=O)C2)cc1` (centres undefined), the Percent Effect was -0.303%.
`CCCc1n[nH]c(C2CN(CCCOc3ccccc3)CCO2)n1` (centres undefined): the Percent Effect stood at 13.9%.
With `COCCNC(=O)c1sc(Nc2ccc(Cl)cn2)nc1C`, the Percent Effect was -10.7%.
Take `c1ccc(CCN2CCOC(Cn3cccn3)C2)nc1` (centres undefined): the Percent Effect was -7.53%.
On to `CC1=Nc2c(c(=O)[nH]n2C(C)C)C(c2ccccc2)S1` (centres undefined), for which the Percent Effect is -3.79%.
Consider `CCCS(=O)(=O)N1CCO[C@H]2[C@H](OCc3ccccn3)CC[C@@H]21`, for which the Percent Effect was -2.32%.
For `Cc1nn(C)c(C)c1C1CCCN1C(=O)CCNc1ncccn1` (centres undefined), the Percent Effect is -4.96%.
For `Cn1c(Cn2ccnc2)nnc1C1CCCN(C2CCCCC2)C1` (centres undefined), the Percent Effect is -3.83%.
With `Cc1cc(N2CCN(C(=O)c3cc(Cl)c[nH]3)CC2)nc(N)n1` the figure was -0.523%; with `CCNc1cc2c(nn1)CCN(C(=O)c1ccc(NC3CC3)nc1)C2`, 1.67%; with `Cc1cn2c(n1)CCC(NC(=O)CCn1ccnn1)C2` (centres undefined), 3%.
